Measurements as given in PubChem BioAssay (EPA / NIEHS).
Active and inactive are the calls of the source. The calls were made as follows: active = hit-call score of the fitted dose curve at least 0.9, where 1 is the maximum; inactive = score below 0.9.

Experiments:
Conditions in all cases: mRNA level, 48 h; actives raise or lower the signal
[1] = read-out: MicroRNA 122 (MIR122), gene 406906; experiment: LTEA_HepaRG_MIR122: Life Technologies and Expression Analysis (LTEA) Assay for MicroRNA 122 (MIR122) using HepaRG (AID 2283516); also: the transcript read is the microRNA miR-122
Procedure, shortened: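 HepaRG plated 48 h, switched to serum-free induction medium, then treated in duplicate for 48 h (100 uM top, half-log steps, 0.5% DMSO vehicle). RNA isolated, qRT-PCR performed, concentration-response fitted both directions relative to DMSO.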

[2] = read-out: matrix metalloproteinase-10 (MMP10), MMP10 (gene 4319); experiment: LTEA_HepaRG_MMP10: Life Technologies and Expression Analysis (LTEA) Assay for matrix metalloproteinase-10 (MMP10) using HepaRG (AID 2283517)
Procedure, shortened: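 Gain or loss of MMP10 mRNA is fitted relative to the 0.5% DMSO vehicle. The human hepatic line HepaRG receives a 48-hour serum-free exposure, in duplicate, with a maximum concentration of 100 uM.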

MYC, MYC (gene 4609) = experiment: LTEA_HepaRG_MYC: Life Technologies and Expression Analysis (LTEA) Assay for MYC using HepaRG (AID 2283518)
Procedure, shortened: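 MYC transcript changes, up or down relative to 0.5% DMSO, from TaqMan qRT-PCR normalized to three housekeeping genes. Human HepaRG cultures received chemicals for 48 h at eight half-log concentrations up to 100 uM, in duplicate.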

[3] = read-out: matrix metalloproteinase-3 (MMP3), MMP3 (gene 4314); experiment: LTEA_HepaRG_MMP3: Life Technologies and Expression Analysis (LTEA) Assay for matrix metalloproteinase-3 (MMP3) using HepaRG (AID 2283519)
Procedure, shortened: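 HepaRG, human; 48 h dosing, 8 conc. (max 100 uM, half-log), duplicate, 0.5% DMSO. Readout: MMP3 transcript by Fluidigm TaqMan qRT-PCR, ACTB/GAPDH/POLR2A-normalised. Gain or loss fitted vs DMSO.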

[4] = read-out: Paternally Expressed 10 (PEG10), PEG10 (gene 23089); experiment: LTEA_HepaRG_PEG10: Life Technologies and Expression Analysis (LTEA) Assay for Paternally Expressed 10 (PEG10) using HepaRG (AID 2283520)
Procedure, shortened: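 HepaRG, 48 h post-plating → serum-free induction medium → 48 h chemical exposure (duplicate, 8-pt, max 100 uM, half-log, 0.5% DMSO) → lysis in RLT → TaqMan qRT-PCR for PEG10, ACTB/GAPDH/POLR2A normalisation.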

[5] = read-out: Protein phosphatase 2A (PPP2R4), PTPA (gene 5524); experiment: LTEA_HepaRG_PPP2R4: Life Technologies and Expression Analysis (LTEA) Assay for Protein phosphatase 2A (PPP2R4) using HepaRG (AID 2283522)
Procedure, shortened: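 Readout is PPP2R4 transcript level by microfluidic qRT-PCR after 48 h chemical treatment of human HepaRG liver cells. Concentrations spanned 100 uM downward in half-log steps; gain or loss of signal was fitted relative to DMSO.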

[6] = read-out: Phosphatase and tensin (PTEN), PTEN (gene 5728); experiment: LTEA_HepaRG_PTEN: Life Technologies and Expression Analysis (LTEA) Assay for Phosphatase and tensin (PTEN) using HepaRG (AID 2283523)
Procedure, shortened: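 Read-out is PTEN transcript level by multiplexed TaqMan qRT-PCR after 48 h chemical treatment of human HepaRG cultures in serum-free induction medium. Concentrations spanned 100 uM downward in half-log steps, 0.5% DMSO throughout; activity fitted in both directions against vehicle.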

[7] = read-out: solute carrier (SLC22A1), SLC22A1 (gene 6580); experiment: LTEA_HepaRG_SLC22A1: Life Technologies and Expression Analysis (LTEA) Assay for solute carrier (SLC22A1) using HepaRG (AID 2283524)
Procedure, shortened: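 HepaRG (human liver line), 48 h dosing in serum-free induction medium; 8 conc., half-log down from 100 uM, 0.5% DMSO vehicle, duplicates. Endpoint: SLC22A1 mRNA, qRT-PCR, housekeeping-normalized; gain/loss fit vs DMSO.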

[8] = read-out: Pyruvate Dehydrogenase Kinase 4 (PDK4), PDK4 (gene 5166); experiment: LTEA_HepaRG_PDK4: Life Technologies and Expression Analysis (LTEA) Assay for Pyruvate Dehydrogenase Kinase 4 (PDK4) using HepaRG (AID 2283525)
Procedure, shortened: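 In this multiplexed human HepaRG expression assay, cells are treated 48 h with test chemicals across an eight-point range starting at 100 uM. PDK4 mRNA changes, normalized to ACTB/GAPDH/POLR2A, are fitted in both directions relative to vehicle.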

[9] = read-out: NAD(P)H dehydrogenase [quinone] 1 (NQO1), NQO1 (gene 1728); experiment: LTEA_HepaRG_NQO1: Life Technologies and Expression Analysis (LTEA) Assay for NAD(P)H dehydrogenase [quinone] 1 (NQO1) using HepaRG (AID 2283526)
Procedure, shortened: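 HepaRG, 48 h post-plating → serum-free induction medium → test chemical 48 h (duplicate, 100 uM top, half-log x8, 0.5% DMSO) → RNA isolation → qRT-PCR, ACTB/GAPDH/POLR2A normalization; bidirectional curve fit vs DMSO baseline.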

[10] = read-out: Nuclear factor erythroid 2-related factor 2 (Homo sapiens) (UniProt Q16236); experiment: LTEA_HepaRG_NFE2L2: Life Technologies and Expression Analysis (LTEA) Assay for Nuclear factor erythroid 2-related factor 2 (NFE2L2) Transcription Factor using HepaRG (AID 2283527)
Procedure, shortened: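 Transcript level of NFE2L2 is the read-out, measured by microfluidic TaqMan qRT-PCR and normalized to three housekeeping genes. Human HepaRG cultures received test chemical for 48 h at up to 100 uM in half-log steps. Gain or loss of signal is fitted relative to 0.5% DMSO.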

[11] = read-out: succinate dehydrogenase complex iron sulfur subunit B (SDHB), SDHB (gene 6390); experiment: LTEA_HepaRG_SDHB: Life Technologies and Expression Analysis (LTEA) Assay for succinate dehydrogenase complex iron sulfur subunit B (SDHB) using HepaRG (AID 2283528)
Procedure, shortened: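 HepaRG cells (~100,000/well, plated 48 h) exposed in duplicate for 48 h in serum-free induction medium to 8-point half-log series from 100 uM in 0.5% DMSO; mRNA by qRT-PCR normalised to ACTB, GAPDH, POLR2A; bidirectional fit versus DMSO.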

[12] = read-out: Signal transducer and activator of transcription 3 (Homo sapiens) (UniProt P40763); experiment: LTEA_HepaRG_STAT3: Life Technologies and Expression Analysis (LTEA) Assay for Signal transducer and activator of transcription (STAT3) using HepaRG (AID 2283529)
Procedure, shortened: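 Read-out is STAT3 mRNA level by qRT-PCR, normalized to three housekeeping genes, in human HepaRG liver cells treated for 48 h. Concentrations ran from 100 uM downward in half-log steps; curves were fitted for gain or loss relative to 0.5% DMSO.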

[13] = read-out: solute carrier (SLCO1B1), SLCO1B1 (gene 10599); experiment: LTEA_HepaRG_SLCO1B1: Life Technologies and Expression Analysis (LTEA) Assay for solute carrier (SLCO1B1) using HepaRG (AID 2283530)
Procedure, shortened: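 SLCO1B1 transcript levels were quantified by TaqMan qRT-PCR using three housekeeping genes for normalization. This followed 48 h chemical exposure (100 uM top, half-log, 8 points, 0.5% DMSO) of HepaRG liver cells, with gain or loss fitted relative to DMSO.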

[14] = read-out: sulfotransferase 2A1 (SULT2A1), SULT2A1 (gene 6822); experiment: LTEA_HepaRG_SULT2A1: Life Technologies and Expression Analysis (LTEA) Assay for sulfotransferase 2A1 (SULT2A1) using HepaRG (AID 2283531)
Procedure, shortened: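 Expression change of SULT2A1, by qRT-PCR with three housekeeping-gene normalization, was scored bidirectionally versus DMSO. Cells: differentiated HepaRG, dosed in duplicate for 48 h across 8 points, highest 100 µM, half-log dilution, 0.5% DMSO.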

[15] = read-out: Transforming Growth Factor (TGFA), TGFA (gene 7039); experiment: LTEA_HepaRG_TGFA: Life Technologies and Expression Analysis (LTEA) Assay for Transforming Growth Factor (TGFA) using HepaRG (AID 2283532)
Procedure, shortened: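 HepaRG (human liver line), 48 h exposure, 8 conc. half-log down from 100 uM, 0.5% DMSO vehicle, duplicates; serum-free induction medium. TGFA mRNA by TaqMan qRT-PCR, ACTB/GAPDH/POLR2A normalization; gain/loss fit vs DMSO.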

[16] = read-out: Transforming Growth Factor (TGFB1), TGFB1 (gene 7040); experiment: LTEA_HepaRG_TGFB1: Life Technologies and Expression Analysis (LTEA) Assay for Transforming Growth Factor (TGFB1) Transporter using HepaRG (AID 2283533)
Procedure, shortened: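 TGFB1 transcript measured by qRT-PCR with normalisation to three housekeeping genes (ACTB, GAPDH, POLR2A); human HepaRG line treated in duplicate for 48 hr with an 8-point series topping at 100 uM, 0.5% DMSO vehicle, bidirectionally fitted.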

[17] = read-out: Tumor necrosis factor receptor 1 (TNFRSF1A), TNFRSF1A (gene 7132); experiment: LTEA_HepaRG_TNFRSF1A: Life Technologies and Expression Analysis (LTEA) Assay for Tumor necrosis factor receptor 1 (TNFRSF1A) using HepaRG (AID 2283535)
Procedure, shortened: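 mRNA measured by qRT-PCR (TaqMan, Fluidigm arrays) against ACTB/GAPDH/POLR2A housekeepers after 48 h chemical exposure of HepaRG cells. Top concentration 100 uM, half-log 8-point series, duplicates; vehicle 0.5% DMSO, both fit directions.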

TIMP1, TIMP1 (gene 7076) = experiment: LTEA_HepaRG_TIMP1: Life Technologies and Expression Analysis (LTEA) Assay for TIMP1 using HepaRG (AID 2283534);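 also: TaqMan qRT-PCR signal normalized to ACTB GAPDH and POLR2A housekeeping genes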
Procedure, shortened: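 Bidirectional change in TIMP1 transcript versus 0.5% DMSO, measured by TaqMan qRT-PCR with three housekeeping genes for normalization. HepaRG human liver cells dosed 48 h in duplicate, top concentration 100 uM with half-log dilutions.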

[18] = read-out: Nuclear factor NF-kappa-B p105 subunit (Homo sapiens) (UniProt P19838); experiment: LTEA_HepaRG_NFKB1: Life Technologies and Expression Analysis (LTEA) Assay for Nuclear Factor Kappa B Subunit 1 (NFKB1) using HepaRG (AID 2283521)
Procedure, shortened: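 Differentiated human HepaRG cells in serum-free induction medium with 0.5% DMSO were exposed for 48 h to eight half-log concentrations, top 100 uM, in duplicate. NFKB1 mRNA measured by Fluidigm TaqMan qRT-PCR, normalised to ACTB, GAPDH and POLR2A; bidirectional fit versus DMSO.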

Measured: AC50

Signal transducer and activator of transcription 3 (Homo sapiens), sequence (P40763 whole entry, looked up): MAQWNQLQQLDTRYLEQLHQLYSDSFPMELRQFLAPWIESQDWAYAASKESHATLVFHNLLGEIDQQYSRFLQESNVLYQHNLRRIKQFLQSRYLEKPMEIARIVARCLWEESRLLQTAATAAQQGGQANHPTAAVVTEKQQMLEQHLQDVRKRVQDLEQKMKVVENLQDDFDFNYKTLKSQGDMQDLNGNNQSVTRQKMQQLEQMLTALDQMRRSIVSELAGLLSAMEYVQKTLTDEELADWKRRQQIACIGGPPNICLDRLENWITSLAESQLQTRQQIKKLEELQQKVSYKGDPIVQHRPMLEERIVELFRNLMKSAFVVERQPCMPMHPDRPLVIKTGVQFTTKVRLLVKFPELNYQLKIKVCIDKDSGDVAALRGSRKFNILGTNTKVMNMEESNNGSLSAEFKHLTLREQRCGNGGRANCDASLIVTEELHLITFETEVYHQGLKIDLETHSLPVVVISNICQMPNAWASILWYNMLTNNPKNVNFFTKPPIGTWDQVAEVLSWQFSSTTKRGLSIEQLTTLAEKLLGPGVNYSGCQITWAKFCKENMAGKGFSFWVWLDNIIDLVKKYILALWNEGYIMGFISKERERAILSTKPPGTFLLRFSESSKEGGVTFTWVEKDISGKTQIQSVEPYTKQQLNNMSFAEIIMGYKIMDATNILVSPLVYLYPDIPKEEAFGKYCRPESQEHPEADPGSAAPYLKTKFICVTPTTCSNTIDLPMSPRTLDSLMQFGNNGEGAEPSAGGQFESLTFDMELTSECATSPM
Nuclear factor erythroid 2-related factor 2 (Homo sapiens), sequence (Q16236 whole entry, looked up): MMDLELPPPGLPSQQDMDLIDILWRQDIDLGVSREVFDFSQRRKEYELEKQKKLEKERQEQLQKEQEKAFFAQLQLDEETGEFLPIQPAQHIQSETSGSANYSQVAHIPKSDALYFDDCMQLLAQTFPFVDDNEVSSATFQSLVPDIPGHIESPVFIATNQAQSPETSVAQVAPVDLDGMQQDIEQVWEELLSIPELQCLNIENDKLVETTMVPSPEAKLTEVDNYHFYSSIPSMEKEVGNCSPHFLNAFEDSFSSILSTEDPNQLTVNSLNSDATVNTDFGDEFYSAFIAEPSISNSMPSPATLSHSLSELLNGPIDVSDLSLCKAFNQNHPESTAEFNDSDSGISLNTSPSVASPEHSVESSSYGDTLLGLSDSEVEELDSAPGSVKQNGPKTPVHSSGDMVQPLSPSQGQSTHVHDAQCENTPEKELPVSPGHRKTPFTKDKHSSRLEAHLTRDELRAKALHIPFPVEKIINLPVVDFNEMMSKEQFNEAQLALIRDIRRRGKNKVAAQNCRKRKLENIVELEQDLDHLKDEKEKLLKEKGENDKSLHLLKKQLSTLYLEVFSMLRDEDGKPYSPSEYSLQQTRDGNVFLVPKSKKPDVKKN
Nuclear factor NF-kappa-B p105 subunit (Homo sapiens), sequence (P19838 whole entry, looked up): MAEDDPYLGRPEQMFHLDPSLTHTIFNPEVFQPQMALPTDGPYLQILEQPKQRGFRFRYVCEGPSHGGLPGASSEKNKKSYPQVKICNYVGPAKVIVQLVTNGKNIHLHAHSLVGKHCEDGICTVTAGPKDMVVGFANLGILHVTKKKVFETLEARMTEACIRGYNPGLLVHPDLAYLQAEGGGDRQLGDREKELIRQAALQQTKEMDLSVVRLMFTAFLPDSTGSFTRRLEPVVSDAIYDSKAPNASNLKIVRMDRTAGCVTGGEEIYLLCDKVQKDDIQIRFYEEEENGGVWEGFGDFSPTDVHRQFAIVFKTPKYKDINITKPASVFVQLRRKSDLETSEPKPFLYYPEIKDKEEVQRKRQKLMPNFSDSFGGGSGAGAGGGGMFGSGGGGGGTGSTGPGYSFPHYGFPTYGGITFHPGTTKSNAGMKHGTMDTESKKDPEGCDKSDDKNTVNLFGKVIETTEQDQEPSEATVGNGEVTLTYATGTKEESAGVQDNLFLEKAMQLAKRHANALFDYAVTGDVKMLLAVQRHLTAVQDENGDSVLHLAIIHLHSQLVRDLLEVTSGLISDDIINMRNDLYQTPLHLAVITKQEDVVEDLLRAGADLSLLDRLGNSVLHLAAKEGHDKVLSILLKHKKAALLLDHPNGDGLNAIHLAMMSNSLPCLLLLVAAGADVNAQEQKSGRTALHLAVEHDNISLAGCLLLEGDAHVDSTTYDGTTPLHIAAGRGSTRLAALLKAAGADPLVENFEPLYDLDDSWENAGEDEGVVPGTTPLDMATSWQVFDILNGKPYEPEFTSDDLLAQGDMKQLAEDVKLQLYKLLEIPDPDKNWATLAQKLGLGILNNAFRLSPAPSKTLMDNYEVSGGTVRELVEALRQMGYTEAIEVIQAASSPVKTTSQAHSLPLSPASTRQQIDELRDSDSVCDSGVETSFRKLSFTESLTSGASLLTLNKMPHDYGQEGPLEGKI

CC(C)NCC(O)c1ccc(O)c(O)c1 (stereo not given)
active: [4] 0.149 µM | [5] 0.155 µM | [7] 0.209 µM | [10] 0.2 µM | [13] 0.136 µM | [14] 0.194 µM
not listed: TIMP1, TIMP1 (gene 7076) | [18]
inactive: all other assays above

C/C=C/C=C/C(=O)O
not listed: [18]
inactive: all other assays above

Cc1occc(=O)c1O
not listed: [2]
inactive: all other assays above

CCc1nc(N)nc(N)c1-c1ccc(Cl)cc1
active: [1] 33.2 µM | MYC, MYC (gene 4609) 78.7 µM | [4] 38.9 µM | [7] 21.1 µM | [8] 50 µM | [14] 1.33 µM
not listed: [9] | [18]
inactive: all other assays above

CC(COCC(C)OC(=O)c1ccccc1)OC(=O)c1ccccc1 (stereo not given)
not listed: [18]
inactive: all other assays above

CC(=O)O[C@]1(C(C)=O)CC[C@H]2[C@@H]3C=C(Cl)C4=CC(=O)[C@@H]5C[C@@H]5[C@]4(C)[C@H]3CC[C@@]21C
active: MYC, MYC (gene 4609) 9.92 µM | [7] 50 µM | [10] 81.2 µM | [12] 50 µM | [13] 76.8 µM | [14] 50 µM
not listed: [1]
inactive: all other assays above

CCCCCCCCCCCCCCOS(=O)(=O)O
active: [7] 80.6 µM | [8] 49.6 µM
not listed: [18]
inactive: all other assays above

CC(N)=O
active: [17] 0.243 µM
not listed: [6] | [18]
inactive: all other assays above

O=C1NC(=O)C(c2ccccc2)(c2ccccc2)N1
active: [14] 50 µM
not listed: [18]
inactive: all other assays above

CCCC[C@H]1CN(CC2CCOCC2)C(=O)OC12CCN(C1(C)CCN(C(=O)c3c(C)ncnc3C)CC1)CC2
not listed: [18]
inactive: all other assays above

Oc1ccccc1O
not listed: [9] | [18]
inactive: all other assays above

CC(=O)CC(c1ccccc1)c1c(O)c2ccccc2oc1=O (stereo not given)
not listed: [9] | [18]
inactive: all other assays above

CN(C)C(=O)NC1(c2ccccc2)CCN(CC[C@@]2(c3ccc(F)c(F)c3)CN(C(=O)c3ccccc3)CCO2)CC1
active: [4] 1.35 µM | [7] 9.33 µM | [8] 21.1 µM | [14] 25.3 µM
not listed: [18]
inactive: all other assays above

NC1CCCCC1
not listed: [9] | [18]
inactive: all other assays above

O=C(NS(=O)(=O)/C=C/c1cccs1)c1ccc(F)cc1Br
active: [4] 50 µM
not listed: [9] | [18]
inactive: all other assays above

CCCCCCCCCC[N+](C)(C)[O-]
not listed: [18]
inactive: all other assays above

COC(=O)[C@H]1[C@H]2C[C@@H]3c4[nH]c5cc(OC)ccc5c4CCN3C[C@H]2C[C@@H](OC(=O)c2cc(OC)c(OC)c(OC)c2)[C@@H]1OC
active: [1] 55 µM | [2] 25.3 µM | MYC, MYC (gene 4609) 29.1 µM | [7] 52.8 µM | [10] 42.2 µM | [13] 59 µM | [14] 62.8 µM
not listed: [4] | [18]
inactive: all other assays above
